# From PubChem
# PP1 counter: PP1-alpha phosphatase inhibitors, primary screen, counter-screen for PP5 inhibitor project, biochemical, fluorescence, OMFP substrate, single point. Serine/threonine-protein phosphatase PP1-alpha catalytic subunit (Homo sapiens), P62136. purified PP1alpha. inhibition, % at 6.7 µM. hit rate 0.9% among 320,000;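 active = inhibition above the mean inhibition of all tested compounds plus 3 SD, computed separately for each screening campaign, cut at about 15% in these data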
# JMJD2C inh: inhibitors of GASC-1 histone demethylase, primary screen, biochemical, fluorescence, DELFIA europium; Lysine-specific demethylase 4C (Homo sapiens), Q9H3R0; GST-JMJD2C(1-420) H3K9me3 demethylation; inhibition, % at 2.35 µM; hit rate 0.069% among 330,000; AID 2099, 2009;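 active = more than half of a compound's replicate wells show inhibition beyond 50%, single wells judged on their own value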;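 note: signal counts dimethyl H3K9 product captured on neutravidin plate; 0% = median of DMSO wells and 100% = 0.3 times that DMSO median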
# Target sequence (Q9H3R0 1-420 limits assumed): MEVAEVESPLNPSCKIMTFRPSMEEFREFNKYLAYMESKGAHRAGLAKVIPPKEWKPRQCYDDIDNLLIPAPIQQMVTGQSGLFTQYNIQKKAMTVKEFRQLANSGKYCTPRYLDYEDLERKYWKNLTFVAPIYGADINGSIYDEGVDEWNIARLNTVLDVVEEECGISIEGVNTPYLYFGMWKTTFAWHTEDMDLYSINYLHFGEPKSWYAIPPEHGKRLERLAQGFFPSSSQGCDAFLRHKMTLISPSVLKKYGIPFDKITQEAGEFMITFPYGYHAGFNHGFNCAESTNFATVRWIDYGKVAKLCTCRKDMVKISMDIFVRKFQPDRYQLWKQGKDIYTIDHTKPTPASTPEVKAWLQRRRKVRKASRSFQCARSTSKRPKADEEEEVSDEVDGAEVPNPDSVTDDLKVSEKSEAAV
# proKLK7 act: proKLK7 zymogen activators, primary screen, biochemical, fluorescence intensity; Kallikrein-7 (Homo sapiens), P49862; purified proKLK7, EDANS-DABCYL substrate fluorescence; 100% is mature enzyme control, 0% vehicle; activation, % at 7 µM; hit rate 0.9% among 370,000; AID 652039, 2013;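 active = activation above the mean of all tested compounds plus 3 SD, computed per campaign excluding outliers beyond control limits, cut at about 13% in these data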
# Target sequence (P49862 whole entry, looked up): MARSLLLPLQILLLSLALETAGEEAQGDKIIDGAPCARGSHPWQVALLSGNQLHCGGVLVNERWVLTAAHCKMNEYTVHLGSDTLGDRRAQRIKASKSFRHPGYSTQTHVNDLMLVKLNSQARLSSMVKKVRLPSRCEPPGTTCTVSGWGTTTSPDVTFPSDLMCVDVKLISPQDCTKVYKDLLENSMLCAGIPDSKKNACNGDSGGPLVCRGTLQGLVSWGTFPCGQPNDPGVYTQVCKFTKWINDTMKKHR
# PG9 Ab binder: binders of HIV-1 gp120 antibody PG9, primary screen, biochemical, TR-FRET | HIV-1 gp120 / PG9 antibody interaction | TR-FRET gp120-PG9 antibody binding | hit rate 0.43% among 360,000 | inhibition, % at 6.7 µM; in the data active = inhibition above about 8.5%
# PP5 primary: PP5 phosphatase inhibitors, primary screen, biochemical, fluorescence. purified PP5c, OMFP substrate fluorescence. hit rate 0.18% among 320,000. inhibition, % at 6.7 µM. AID 1987, 2009;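 active = inhibition above the campaign's mean inhibition across all tested compounds plus 3 SD, cut at about 9.5% in these data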;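 note: 0% = DMSO only and 100% = 100 µM cantharidin control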
# Rev-erbA mod: modulators of Rev-erb alpha DNA binding, primary screen, biochemical, FITC-DNA, fluorescence polarization, uHTS; Nuclear receptor subfamily 1 group D member 1 (Homo sapiens), P20393; activity, % at 10 µM; AID 1259318, 2017; Rev-erbα–FITC-DNA binding, 90 min; hit rate 0.79% among 370,000;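 active = activity above about 14%, limit read from the data; passing the limit was not always enough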;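 note: 0% = DMSO wells with 35 nM protein and 100% = DMSO wells with 750 nM protein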
# PG9 binder conf: binders of anti-gp120 antibody PG9, confirmation, biochemical, TR-FRET; TR-FRET PG9 antibody binding; shares compounds with PG9 Ab binder; inhibition, % at 6.7 µM; hit rate 90% among 1,500; in the data active = inhibition above about 9%
# PGV04 Ab binding: binders of control antibody PGV04, counter-screen for PG9 antibody binder project, biochemical, TR-FRET, distinct HIV envelope site. AID 651604, 2012. hit rate 95% among 1,500. shares compounds with PG9 Ab binder. TR-FRET PGV04 antibody-gp120 binding. inhibition, % at 6.7 µM; in the data active = inhibition above about 9.5%
# PG9 binder DR: small-molecule binders of antibody PG9, dose response, biochemical, TR-FRET, HIV-1 gp120 antibody; 95 tested, under 10 active; shares compounds with PG9 Ab binder; IC50, µM; TR-FRET PG9 antibody-gp120 binding inhibition; in the data active = IC50 below about 10 µM
# PGV04 DR counter: binders of control antibody PGV04, dose response, counter-screen for PG9 antibody binder project, biochemical, TR-FRET, distinct HIV envelope site. shares compounds with PG9 Ab binder. IC50, µM. AID 651937, 2012. TR-FRET binding to control antibody PGV04. hit rate 20% among 95
# PG126 binding DR: binders of control antibody PG126, dose response, counter-screen for PG9 antibody binder project, biochemical, TR-FRET, distinct HIV envelope site; shares compounds with PG9 Ab binder; TR-FRET binding to antibody PG126, counterscreen; IC50, µM; hit rate 20% among 95
# Numbers without * were called inactive; i = inactive; nt = no result given. Sampled rows, rich in hits. Any-hit rate of the full collection: about 2.8%. Cut-off read from the data, not from the text of the source, unless noted: active = IC50 below about 9 µM; inactive = the rest.
SMILES,PP1 counter,JMJD2C inh,proKLK7 act,PG9 Ab binder,PP5 primary,Rev-erbA mod,PG9 binder conf,PGV04 Ab binding,others
CC1CCN(c2ccc(C(=O)O)cc2NS(=O)(=O)c2ccccc2[N+](=O)[O-])CC1,nt,nt,0.2,nt,nt,-1.1,nt,nt,
COc1ccc(/C(O)=C2/C(=O)C(=O)N(CCN(C)C)C2c2cccnc2)cc1C (stereo not drawn),-2.5,6.4,0.1,12.7*,-1.2,1.6,21.7*,27.5*,
O=C(O)C1=C(CSc2nnnn2CS(=O)(=O)O)CS[C@@H]2[C@@H](NC(=O)[C@H](O)c3ccccc3)C(=O)N12,nt,nt,nt,nt,nt,1.1,nt,nt,
N#Cc1c(-c2ccccc2)nc(SCC(=O)Nc2ccc(OC(F)(F)Cl)cc2)[nH]c1=O,14.9,3.8,0.5,8.8*,2.9,-0.2,18.0*,22.2*,
COc1ccc(Br)cc1CNC(=O)c1ccc2c(c1)N(C)CCS2,-0.6,67.6,-37.2,-1.2,0.8,5.4,nt,nt,
Cc1nnc(N2C(=O)C(O)=C(C(=O)c3ccco3)C2c2ccc(F)cc2)s1 (stereo not drawn),1.5,-1.4,0.1,-0.5,2.2,0.4,nt,nt,
Cc1ccc(C(C)(C)C)cc1S(=O)(=O)Nc1nc2ccccc2nc1Cl,8.7,1.0,0.4,13.3*,3.1,5.8,21.5*,24.6*,
CCc1cc2c(nc1CC)CCCN2S(=O)(=O)c1ccc(C(F)(F)F)cc1,nt,nt,0.6,-1.1,nt,-1.2,nt,nt,
CC(=O)Nc1sc(C)c(C)c1C(=O)OCC(=O)Nc1ccc(S(N)(=O)=O)cc1,nt,0.2,-0.2,9.6*,nt,16.0,12.6*,23.3*,
COc1cc(C=Nn2c(-c3ccccc3F)n[nH]c2=S)ccc1OCc1ccccc1,nt,nt,0.3,nt,nt,3.8,nt,nt,
CC(=O)Nc1cc(OC(=O)c2ccco2)cc(OC(=O)c2ccco2)c1,-3.9,-4.7,0.4,-1.7,6.0,-2.0,nt,nt,
CN(CC(=O)Nc1ccc(F)cc1)C(=O)CCc1nc2sc3c(c2c(=O)[nH]1)CCCC3,-3.0,3.0,1.3,14.7*,0.9,16.0,13.4*,31.4*,
Cc1ccc(C(=O)C2=C(O)C(=O)N(Cc3cccnc3)C2c2ccc(Br)cc2)o1 (stereo not drawn),18.7*,-4.7,0.5,18.0*,2.8,6.9,29.4*,37.6*,
CCN(C(=O)C1CCN(c2ncccn2)CC1)c1ccccc1,nt,nt,0.9,nt,nt,-0.9,nt,nt,
O=c1oc(-c2ccccc2F)nc2c1cnn2-c1ccccc1,-4.7,3.9,0.1,20.4*,2.2,-0.7,49.3*,57.9*,
CC1=C(C#N)C(c2ccc(O)cc2)C2=C(CCCC2=O)N1 (stereo not drawn),-4.1,-27.7,2.5,-1.3,1.2,-1.1,nt,nt,
CC(=O)Nc1ccc(S(=O)(=O)Nc2nc3cc4c(cc3nc2Cl)OCCO4)cc1,0.3,-3.4,10.1,13.4*,-3.0,-3.7,26.3*,35.3*,
CC(=O)c1c(C)[nH]c(C(=O)Nc2ccc(C)c(S(=O)(=O)Nc3ccc(C)cc3C)c2)c1C,0.1,-8.4,0.5,10.6*,4.6,4.7,13.2*,15.6*,
O=C(COC(=O)c1ccccc1F)Nc1ccc2c(c1)OCCO2,nt,nt,0.3,-0.3,nt,3.8,nt,nt,
CCSc1nnc(NC(=O)c2csc3c2CCCC3)s1,3.0,5.1,0.0,9.2*,0.5,11.8,23.8*,37.5*,
COC(=O)C1CCC(CNC(=O)C(Cc2ccc3c(c2)OCO3)NC(C)=O)CC1 (stereo not drawn),nt,nt,0.7,nt,nt,-1.6,nt,nt,
COC(=O)c1sc(NC(=O)C2CCCCC2C(=O)O)c(C(=O)OC)c1C (stereo not drawn),1.2,3.2,0.2,12.7*,2.8,-3.0,17.7*,22.8*,
Brc1ccc(-c2nn3c(-c4ccco4)nnc3s2)o1,6.8,2.6,-0.4,16.2*,1.2,-11.6,20.0*,37.3*,
Cc1ccc(-c2noc(-c3cccs3)n2)cc1,-5.7,3.2,-0.5,8.8*,0.2,8.0,26.1*,27.7*,
CC(C)(C)CCN1CCC[C@H](NC(=O)COc2ccc(F)c(Cl)c2)C1,nt,nt,nt,nt,nt,-7.3,nt,nt,
SMILES,PP1 counter,JMJD2C inh,proKLK7 act,PG9 Ab binder,PP5 primary,Rev-erbA mod,PG9 binder conf,PGV04 Ab binding,others
CCOC(=O)C1CCCN(C(=O)c2ccc3oc(Cc4ccccc4)nc3c2)C1 (stereo not drawn),-1.8,-0.1,-0.3,12.0*,-2.0,-0.6,4.7,6.9,
Cc1cccc(Cn2cc(COC(=O)N(C)Cc3ccccc3)nn2)c1,nt,nt,0.7,nt,nt,-2.5,nt,nt,
COC(=O)c1ccc(C2C(C(=O)c3cc4ccccc4o3)=C(O)C(=O)N2CCCN(C)C)cc1 (stereo not drawn),-0.2,-7.0,-0.7,18.6*,4.4,0.2,20.2*,29.0*,
CCOC(=O)COc1cc(OCC(=O)OCC)c2c3c(c(=O)oc2c1)CCCC3,nt,2.8,1.9,-0.6,nt,12.9,nt,nt,
O=C(Nc1ccc(F)cc1Cl)c1ccc2c(=O)n3c(nc2c1)CCCCC3,-3.5,1.3,0.2,29.4*,5.9,19.4,30.2*,9.7*,PG9 binder DR=>67.1;PGV04 DR counter=i;PG126 binding DR=i
COc1cccc(-c2ccc(C#N)c(SCC(=O)NCc3ccco3)n2)c1,-1.4,-15.1,1.2,11.4*,-2.8,2.0,19.8*,36.0*,
CCOC(=O)[C@]12CCCC=C1N(Cc1ccc(OC)cc1)C(=O)[C@@H]2CC(=O)NCC12CC3CC(CC(C3)C1)C2,nt,nt,0.6,nt,nt,-1.2,nt,nt,
CCOC(=O)N1CCC(N2CCCC(C(=O)c3cc(C)c(OC)c(C)c3)C2)CC1 (stereo not drawn),-5.5,63.2,-0.2,-3.5,2.0,3.2,nt,nt,
Cc1nc(SCC(=O)NCc2ccccc2)c2c(=O)n(C)c(=O)n(C)c2n1,-1.0,-8.0,0.1,13.5*,-0.1,0.2,5.4,8.1,
